According to the supplement of paper PMC3545927:
The list shows a part of the results. No count for the full screen is at hand.

B1: FS-2002 (peptide)
chain: CAREFRIIFDAGNASASA
B2: HC1241 (peptide)
chain: CAPCEPEPDVAGNASASA
B3: HC43 (peptide)
chain: CATTPVSGSWAGNASASA
B4: HC2192 (peptide)
chain: CAEVETSTWVAGNASASA
B5: HC123 (peptide)
chain: CAEVVVSTWVAGNASASA
B6: FS-928 (peptide)
chain: CAETMRRRRHAGNASASA
B7: FS-320 (peptide)
chain: CAYMNRRRRHAGNASASA
B8: FS-69 (peptide)
chain: CAPISRRRRHAGNASASA
B9: HC597 (peptide)
chain: CAVILLMCAVAGNASASA
B10: FS-1577 (peptide)
chain: CAVALRRRRHAGNASASA
B11: HC1551 (peptide)
chain: CAELITSCSSAGNASASA
B12: HC1510 (peptide)
chain: CACRASGVLTAGNASASA
B13: HC2159 (peptide)
chain: CAPVVTSTWVAGNASASA
B14: HC1442 (peptide)
chain: CAEVFCVQPEAGNASASA
B15: FS-1236 (peptide)
chain: CAMMSRIFRHAGNASASA
B16: FS-275 (peptide)
chain: CAMKIRRRRHAGNASASA
B17: HC2003 (peptide)
chain: CAVACCSMSYAGNASASA
B18: FS-2720 (peptide)
chain: CARMKRILQRAGNASASA
B19: FS-2222 (peptide)
chain: CARMKRYILHAGNASASA
B20: HC268 (peptide)
chain: CAEAADAILHAGNASASA
B21: FS-2264 (peptide)
chain: CARKKKEEEMAGNASASA
B22: FS-2722 (peptide)
chain: CARMKRVWDRAGNASASA
B23: FS-2718 (peptide)
chain: CARMKREDLNAGNASASA
B24: FS-2047 (peptide)
chain: CARMKREITTAGNASASA
B25: FS-3228 (peptide)
chain: CARMKRESLMAGNASASA
B26: HC76 (peptide)
chain: CATTPCTGSWAGNASASA
B27: HC1025 (peptide)
chain: CAKQKALGLLAGNASASA
B28: HC1659 (peptide)
chain: CALLLAAGVGAGNASASA

Target: furin, P09958
Test: furin cleavage Z-score vs untreated control; higher = more cleavage, active = 3.5 or more, inactive = 1 or less, 8 variable residues between constant flanks
Procedure, shortened: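 Reactions of 0.01 ml ran for 7.5, 15 or 30 min in 50 mM HEPES pH 7.5 with CaCl2 and NaCl, at 1:10 enzyme:substrate. In them, purified furin acted on bead-held 8-mer peptides fused to a cDNA oligonucleotide. The cleavage Z-score was obtained by lowess-adjusting log sequencing counts of released DNA against furin-free reactions and scaling by median absolute deviation.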

Chain of furin, P09958 (P09958 whole entry): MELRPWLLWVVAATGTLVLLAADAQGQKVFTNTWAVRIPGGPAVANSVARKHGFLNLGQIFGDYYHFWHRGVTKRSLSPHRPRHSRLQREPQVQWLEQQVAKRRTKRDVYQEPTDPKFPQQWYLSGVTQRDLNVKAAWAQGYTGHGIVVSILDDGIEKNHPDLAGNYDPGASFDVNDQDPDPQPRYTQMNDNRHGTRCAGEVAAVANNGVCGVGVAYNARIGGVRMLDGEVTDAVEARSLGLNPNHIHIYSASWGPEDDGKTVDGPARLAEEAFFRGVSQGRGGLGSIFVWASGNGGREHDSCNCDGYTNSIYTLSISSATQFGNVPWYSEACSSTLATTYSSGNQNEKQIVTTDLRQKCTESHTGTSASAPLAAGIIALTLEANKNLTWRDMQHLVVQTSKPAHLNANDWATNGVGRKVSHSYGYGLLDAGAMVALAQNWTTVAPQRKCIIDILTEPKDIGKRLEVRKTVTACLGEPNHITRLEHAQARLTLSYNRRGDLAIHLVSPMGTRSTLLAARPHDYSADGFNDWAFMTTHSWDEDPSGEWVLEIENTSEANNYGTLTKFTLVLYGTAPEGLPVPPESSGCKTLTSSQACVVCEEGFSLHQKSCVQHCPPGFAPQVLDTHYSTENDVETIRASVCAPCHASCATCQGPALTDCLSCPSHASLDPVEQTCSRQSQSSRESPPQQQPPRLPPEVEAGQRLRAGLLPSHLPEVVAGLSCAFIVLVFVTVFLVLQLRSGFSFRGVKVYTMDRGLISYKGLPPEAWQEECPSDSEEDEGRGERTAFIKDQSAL

Sequence	furin cleavage Z-score (7.5 min)	furin cleavage Z-score (15 min)	furin cleavage Z-score (30 min)
B1	-0.0827 (inactive)	-0.962 (inactive)	-0.343 (inactive)
B2	-0.464 (inactive)	0.432 (inactive)	-0.805 (inactive)
B3	-0.371 (inactive)	0.0296 (inactive)	0.074 (inactive)
B4	-0.139 (inactive)	-0.872 (inactive)	-0.676 (inactive)
B5	0.0781 (inactive)	-2.67 (inactive)	-0.513 (inactive)
B6	10.4 (active)	11.7 (active)	10 (active)
B7	5.9 (active)	7.94 (active)	6.26 (active)
B8	10.5 (active)	12.1 (active)	10.2 (active)
B9	-0.0828 (inactive)	-1.86 (inactive)	-1.55 (inactive)
B10	11.1 (active)	12.6 (active)	9.5 (active)
B11	-0.448 (inactive)	0.888 (inactive)	-0.654 (inactive)
B12	-0.191 (inactive)	-0.919 (inactive)	-0.424 (inactive)
B13	0.805 (inactive)	0.48 (inactive)	0.275 (inactive)
B14	-0.865 (inactive)	-0.957 (inactive)	-0.965 (inactive)
B15	-0.468 (inactive)	-0.194 (inactive)	1.99
B16	6.27 (active)	6.38 (active)	5.11 (active)
B17	-0.939 (inactive)	1.22	0.305 (inactive)
B18	0.0731 (inactive)	1.31	0.696 (inactive)
B19	2.82	6.82 (active)	8.57 (active)
B20	1.3	-1.15 (inactive)	0.548 (inactive)
B21	-1.03 (inactive)	-1.15 (inactive)	-0.39 (inactive)
B22	2.92	-0.324 (inactive)	0.97 (inactive)
B23	11.1 (active)	11.1 (active)	9.09 (active)
B24	9.07 (active)	9.89 (active)	7.88 (active)
B25	9.24 (active)	10.5 (active)	11.4 (active)
B26	0.592 (inactive)	0.698 (inactive)	0.31 (inactive)
B27	-0.454 (inactive)	1.56	0.147 (inactive)
B28	-1.34 (inactive)	-0.972 (inactive)	0.0513 (inactive)
